# Reference: PubChem BioAssay (NCI)
# The panel holds about 83,000 compounds, 20% with a hit somewhere; the sample as a whole holds those more often.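 Activity criterion: percent growth below 10, measured after cells in 96-well plates were exposed to a single compound concentration for 48 hours.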 Unmarked numbers belong to inactive results. Calls of active or inactive are those of the source.
# Legend:
# Test in all cases: NCI-60 one-dose screen, 48 h (100 = growth as untreated, 0 = no growth, -100 = all killed)
# Details in all cases: 10 µM unless noted
# [1] = test system: SK-MEL-2 melanoma
# [2] = test system: EKVX NSCLC
# [3] = test system: SN12C renal
# [4] = test system: UO-31 renal
# [5] = test system: TK-10 renal
# [6] = test system: ACHN renal
# [7] = test system: CAKI-1 renal
# [8] = test system: A498 renal
# [9] = test system: CCRF-CEM leukemia
# [10] = test system: MOLT-4 leukemia
Compound,growth [1],growth [2],growth [3],growth [4],growth [5],growth [6],growth [7],growth [8],growth [9],growth [10]
COc1ccc(OC)c(/C=C/C(=O)N/N=C/c2ccccc2)c1,-1.33% (active),64%,52.1%,56.6%,56.7%,62.8%,47.5%,38.7%,55.2%,36.5%
CCOC(=O)Nc1ccc(-c2nc(-c3cccc(OC)c3)c(-c3ccnc(Br)c3)[nH]2)cc1,38.3%,30.1%,48.9%,16.3%,71.4%,24.3%,32.7%,22.4%,16.7%,14.3%
NC1CCN(c2nc(Nc3cccc(C(F)(F)F)c3)c3c(=O)[nH]ccc3n2)CC1,-77.6% (active),4.44% (active),-75.8% (active),-80.8% (active),-26.9% (active),-70% (active),-13.8% (active),93.9%,-18.4% (active),-37.9% (active)
NC(=O)Nc1ccc2ncnc(Nc3ccc(Cl)cc3)c2c1,127%,22.4%,81.9%,58%,26.5%,47.4%,40.1%,43.4%,96%,71.2%
O=c1ccc(N=Nc2ccccc2)ccc1Cl,77.6%,65.9%,60%,77%,111%,75.9%,76.1%,191%,31.3%,-1.36% (active)
NS(=O)(=O)c1ccc(-n2nc(C(=O)N/N=C\c3ccc(F)cc3)cc2-c2ccc(Br)cc2)cc1,80%,72.7%,92.7%,75%,121%,88.2%,41.8%,31.9%,74.8%,80.4%
COc1cc(C)c(Cc2cnc(N)nc2N)cc1OC,87%,100%,105%,88.4%,116%,96.6%,97.8%,107%,108%,62.6%
Cn1cc(-c2cc3ncnc(Nc4ccc(CC(=O)Nc5cc(C(C)(C)C)nn5C)cc4)c3s2)cn1,22.3%,84.6%,26.4%,28.8%,56.5%,25.9%,19.3%,-7.97% (active),13.7%,16.7%
c1ccc2c(-c3nc(-c4c[nH]c5ccncc45)cs3)c[nH]c2c1,97.8%,35%,68.9%,44.4%,56.4%,23.5%,17.1%,85.5%,2.54% (active),30%
Fc1cc2c(cc1Cl)N(c1ncnc3ccc(-c4cnc5cnccn45)cc13)CC2,102%,63.4%,79.3%,42.1%,96.9%,60.4%,62.8%,45.6%,108%,98.9%
Cc1ccccc1C(=O)NN,99.9%,108%,108%,70.7%,105%,106%,98.3%,117%,100%,92.3%
COC(=O)c1ccc2[nH]c(O)c(C(=Nc3ccc(N(C)C(=O)CN4CCN(C)CC4)cc3)c3ccccc3)c2c1,-4.99% (active),54%,17.6%,16%,51.6%,7.31% (active),4.65% (active),-35.9% (active),10.7%,12.1%
